Hits are enriched below; roughly 12% of the tested compounds scored in any of these assays.
G9a block: qHTS Assay for Inhibitors of Histone Lysine Methyltransferase G9a; Potency, µM (top dose mostly 102 µM), for the others: top-dose activity, negative = inhibition, hits mostly inhibitors; G9a H3K9 monomethylation, AlphaScreen, 2 h; 350,000 tested, 8.8% active; Histone-lysine N-methyltransferase EHMT2 (Homo sapiens), Q96KQ7; AID 504332, 2011; further: on the % scale 0 is the no-effect control and ±100 the full control effect; nearly all actives have a fitted effect of over 75% in size
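Using a bead-based AlphaScreen, monomethylated H3K9 product from 2 h room-temperature reactions (G9a 20 nM, peptide 500 nM, SAM 20 uM) was detected with 0.5 ug/mL rabbit anti-H3K9me1 antibody.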
JMJD2A Tudor inh: qHTS Assay for Inhibitors of JMJD2A-Tudor Domain; AlphaScreen JMJD2A-Tudor / H3K4me3 peptide binding; Potency, µM (series often up to 114 µM), for inactives: top-dose activity change, negative = inhibition, most hits filed as inhibitors; 390,000 tested, 4.4% active; AID 504339, 2011; further: on the % scale 0 is the no-effect control and ±100 the full control effect; nearly all actives have a fitted effect of over 50% in size
Sfp PPTase inh: qHTS Assay for Inhibitors of Bacillus subtilis Sfp phosphopantetheinyl transferase (PPTase). 4'-phosphopantetheinyl transferase ffp (Bacillus subtilis), Q9F4F7. Biochemical Sfp PPTase activity, qHTS. Potency, µM, inactives show largest response in the series, negative = inhibition, most hits filed as inhibitors. 310,000 tested, 3.5% active. AID 1490, 2009;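 further: the enzyme is Sfp with the accession as filed and its product quenches rhodamine fluorescence; 0% = enzyme reaction without inhibitor and -100% = no enzyme wells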
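Fluorescence-quenching assay with 15 nM Sfp, 5 uM rhodamine-CoA and 12.5 uM BHQ-2-labelled ybbR peptide in pH 7.6 Hepes/MgCl2 buffer. Enzyme was pre-incubated with compound for 15 min at room temperature. Rate was taken from the 30-min fluorescence change (525/598 nm).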
HP1b chromo inh: HTS for Inhibitors of HP1-beta Chromodomain Interactions with Methylated Histone Tails | AlphaScreen HP1-beta / biotin-H3K9me3 peptide binding | Potency, µM (top dose mostly 114 µM), for inactives: at the highest dose activity change, negative = inhibition, hits mostly inhibitors | 390,000 tested, 0.56% active | AID 540317, 2011; further: nearly all actives have a fitted effect of over 70% in size
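AlphaScreen: HP1-beta (50 nM) preformed 30 min with biotin-H3(1-18)K9me3 peptide (50 nM) in PBS pH 7.4, 0.01% Tween-20. Compound added for 30 min at RT, then streptavidin donor/nickel chelate acceptor beads (10 ug/mL) for 30 min.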
BAZ2B block: qHTS Assay for Inhibitors of BAZ2B; AID 504333, 2011; Potency, µM (highest dose often 114 µM), for inactives: at the top dose activity change, negative = inhibition, usual class: inhibitors; 360,000 tested, 4.4% active; Bromodomain adjacent to zinc finger domain protein 2B (Homo sapiens), Q9UIF8; AlphaScreen BAZ2B-H3K14Ac peptide displacement; further: on the % scale 0 is the no-effect control and ±100 the full control effect; nearly all actives have a fitted effect of over 60% in size
Target sequence (Q9UIF8 whole entry, looked up, the tested form may be a part): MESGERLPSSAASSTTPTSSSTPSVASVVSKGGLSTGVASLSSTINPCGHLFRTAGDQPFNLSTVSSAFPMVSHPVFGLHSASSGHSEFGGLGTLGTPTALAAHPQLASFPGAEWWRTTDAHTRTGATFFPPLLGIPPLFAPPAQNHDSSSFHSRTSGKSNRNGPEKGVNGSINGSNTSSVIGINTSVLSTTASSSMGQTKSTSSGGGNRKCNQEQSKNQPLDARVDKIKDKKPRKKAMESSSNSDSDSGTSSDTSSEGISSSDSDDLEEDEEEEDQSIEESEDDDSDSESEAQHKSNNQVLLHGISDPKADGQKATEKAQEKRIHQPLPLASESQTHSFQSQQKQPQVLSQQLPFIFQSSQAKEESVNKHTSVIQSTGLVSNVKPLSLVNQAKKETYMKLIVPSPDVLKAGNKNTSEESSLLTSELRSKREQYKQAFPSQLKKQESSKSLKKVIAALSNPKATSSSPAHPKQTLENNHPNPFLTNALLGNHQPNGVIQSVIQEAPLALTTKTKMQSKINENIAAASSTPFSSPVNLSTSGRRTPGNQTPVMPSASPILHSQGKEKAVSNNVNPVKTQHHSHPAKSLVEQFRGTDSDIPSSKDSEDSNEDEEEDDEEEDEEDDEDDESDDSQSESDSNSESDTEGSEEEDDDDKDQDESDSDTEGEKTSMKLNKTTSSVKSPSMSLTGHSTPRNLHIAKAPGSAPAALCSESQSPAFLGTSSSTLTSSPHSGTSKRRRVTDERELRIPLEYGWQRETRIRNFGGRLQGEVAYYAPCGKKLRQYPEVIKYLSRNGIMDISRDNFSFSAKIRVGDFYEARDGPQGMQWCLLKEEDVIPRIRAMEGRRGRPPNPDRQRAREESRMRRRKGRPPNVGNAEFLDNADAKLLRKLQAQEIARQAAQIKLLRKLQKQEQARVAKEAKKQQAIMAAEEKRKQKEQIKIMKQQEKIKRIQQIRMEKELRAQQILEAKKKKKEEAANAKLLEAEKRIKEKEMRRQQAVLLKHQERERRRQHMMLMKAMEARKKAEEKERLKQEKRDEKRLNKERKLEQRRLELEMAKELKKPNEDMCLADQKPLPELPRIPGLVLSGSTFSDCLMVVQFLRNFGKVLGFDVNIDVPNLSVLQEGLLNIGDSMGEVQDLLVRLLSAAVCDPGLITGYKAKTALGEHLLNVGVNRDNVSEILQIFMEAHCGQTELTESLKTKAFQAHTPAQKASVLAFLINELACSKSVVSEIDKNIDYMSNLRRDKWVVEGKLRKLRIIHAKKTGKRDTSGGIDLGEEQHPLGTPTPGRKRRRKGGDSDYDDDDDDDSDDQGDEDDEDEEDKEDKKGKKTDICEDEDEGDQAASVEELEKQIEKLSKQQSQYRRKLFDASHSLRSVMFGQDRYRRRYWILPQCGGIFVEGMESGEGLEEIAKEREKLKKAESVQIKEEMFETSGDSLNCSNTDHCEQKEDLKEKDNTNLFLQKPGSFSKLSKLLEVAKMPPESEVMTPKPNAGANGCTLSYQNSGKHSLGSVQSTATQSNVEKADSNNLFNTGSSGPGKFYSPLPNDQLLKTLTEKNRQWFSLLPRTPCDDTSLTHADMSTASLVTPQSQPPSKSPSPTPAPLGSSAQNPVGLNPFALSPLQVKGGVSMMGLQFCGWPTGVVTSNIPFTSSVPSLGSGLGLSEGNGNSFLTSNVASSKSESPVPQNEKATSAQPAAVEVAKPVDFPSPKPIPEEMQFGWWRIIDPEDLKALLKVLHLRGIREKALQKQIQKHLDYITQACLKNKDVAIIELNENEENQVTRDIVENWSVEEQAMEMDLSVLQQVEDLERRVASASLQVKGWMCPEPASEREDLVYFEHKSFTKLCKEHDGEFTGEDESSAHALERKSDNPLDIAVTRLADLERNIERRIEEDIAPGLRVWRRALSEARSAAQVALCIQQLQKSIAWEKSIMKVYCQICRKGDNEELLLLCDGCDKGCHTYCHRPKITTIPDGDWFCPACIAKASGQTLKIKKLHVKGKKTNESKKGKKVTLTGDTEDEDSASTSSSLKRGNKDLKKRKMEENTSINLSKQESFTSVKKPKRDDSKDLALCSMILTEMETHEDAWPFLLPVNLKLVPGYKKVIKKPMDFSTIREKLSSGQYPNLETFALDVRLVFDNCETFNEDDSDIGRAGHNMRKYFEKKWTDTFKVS
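Protein-peptide AlphaScreen: BAZ2B 50 nM, b-H3K14Ac 50 nM, 1x PBS pH 7.4 + 0.01% Tween-20. Preincubation 30 min RT; cpd 30 min RT (top 110 uM); beads 20 min RT, light-protected.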
* hit, by the source's call; ! = a repeat was not active; [ ] = another dose, or the depositor's remark. The call rests on the fitted dose curve; in most records, active means well fitted curve in the direction sought with a large enough effect; inconclusive means small, poorly fitted or top-dose-only effect, or another doubt; inactive means no such curve, though single readings can be large; an effect the other way counts as inactive or inconclusive. Potency means the concentration at half of the fitted maximal effect.

How did O=C1CCN(C(=O)Nc2cccc(Cl)c2)N1 do in these assays?
G9a block: 10µM*; JMJD2A Tudor inh: 20µM*; Sfp PPTase inh: -22%; HP1b chromo inh: 2%; BAZ2B block: -11%

Results for O=C(O)c1cccc(NC(=O)c2cn(-c3ccccc3)nc2-c2cc3ccccc3o2)c1 ?
G9a block: 5%[59 µM]; JMJD2A Tudor inh: -28%; Sfp PPTase inh: 1%; HP1b chromo inh: -2%; BAZ2B block: 50µM*

Results for CN(C)C(=O)c1ccc(-c2ccc3ncnc(Nc4ccc(F)cc4)c3c2)cc1 ?
G9a block: 0%[0.501 µM]; Sfp PPTase inh: 16%

How did Cc1ccc(NC(=O)Cn2cnc([N+](=O)[O-])c2)cc1C do in these assays?
G9a block: 36%[59 µM]; JMJD2A Tudor inh: -24%; Sfp PPTase inh: 18%; HP1b chromo inh: 61%; BAZ2B block: -19%

What do the screens show for `O=C1CCCCCN1Sc1ccccc1`?
G9a block: 10µM*; JMJD2A Tudor inh: -7%; Sfp PPTase inh: 25µM*; HP1b chromo inh: 54%; BAZ2B block: 1%

How did O=C1c2cccc3cc([N+](=O)[O-])cc(c23)C(=O)N1c1nncs1 do in these assays?
JMJD2A Tudor inh: -10%; HP1b chromo inh: 11%

How did CCOC(=O)N1CCN(C2=C(NS(=O)(=O)c3ccccc3)C(=O)c3ccccc3C2=O)CC1 do in these assays?
G9a block: 35µM*; JMJD2A Tudor inh: inconclusive; Sfp PPTase inh: -6%; HP1b chromo inh: inconclusive; BAZ2B block: 32µM*

What do the screens show for `O=C(NCc1ccccn1)C1(C(F)(F)F)C/C(=C\CCO)CCCO1` (stereo not drawn)?
JMJD2A Tudor inh: 28µM*!; Sfp PPTase inh: -13%; HP1b chromo inh: 33%

Results for N#CC1=C(Nc2ccccc2Cl)SC(c2ccccc2O)NC1=O (stereo not drawn) ?
G9a block: 14%[2.33 µM]; JMJD2A Tudor inh: inconclusive; Sfp PPTase inh: 13µM*; HP1b chromo inh: 4%; BAZ2B block: -2%

Results for Cc1cc(-c2csc(NC(=O)c3ccc(=O)n(C)n3)n2)c(C)n1CC1CCCO1 (stereo not drawn) ?
G9a block: inconclusive; JMJD2A Tudor inh: -24%; Sfp PPTase inh: 50µM*; HP1b chromo inh: 26%; BAZ2B block: inconclusive

How did CC(C)(C)c1cc(NC(=O)Nc2ccccc2OC(F)(F)F)no1 do in these assays?
G9a block: -1%; JMJD2A Tudor inh: -9%; Sfp PPTase inh: 20%; HP1b chromo inh: 19%; BAZ2B block: -2%

What do the screens show for `COc1cc(C(=S)N2CCCCC2)ccc1O`?
G9a block: 50µM*; JMJD2A Tudor inh: 0%; Sfp PPTase inh: 45µM*; HP1b chromo inh: 16%; BAZ2B block: -2%

How did CCC(CC)c1nnc(NC(=O)CS(=O)(=O)Cc2ccccc2)s1 do in these assays?
JMJD2A Tudor inh: -8%; HP1b chromo inh: 23%

Results for COc1cccc(/C=C2/SC(=O)N(C)C2=O)c1OCc1ccc(C(=O)O)cc1 ?
G9a block: -16%; JMJD2A Tudor inh: -11%; Sfp PPTase inh: -2%; HP1b chromo inh: 34%; BAZ2B block: -10%

Results for Cc1ccc(NC(=O)CN2C(=O)N/C(=C\c3cccn3-c3cccc(C(=O)O)c3)C2=O)cc1 ?
G9a block: 8.9µM*; JMJD2A Tudor inh: 22µM*; Sfp PPTase inh: 40µM*; HP1b chromo inh: 71µM*; BAZ2B block: 10µM*

What do the screens show for `Cc1ccc(C(C)C)c(OCC(O)CN2CCOCC2)c1` (stereo not drawn)?
G9a block: 2%; JMJD2A Tudor inh: -9%; Sfp PPTase inh: -13%; HP1b chromo inh: 37%; BAZ2B block: 15%

What do the screens show for `O=C(CN1CCN(c2ccccc2F)CC1)c1c[nH]c2ccc(F)cc12`?
G9a block: inconclusive; JMJD2A Tudor inh: -17%; Sfp PPTase inh: 3%; HP1b chromo inh: 13%; BAZ2B block: 2%

How did Nc1nonc1-n1nnc(C(=O)N/N=C/c2cccc(Cl)c2)c1-c1ccc2c(c1)OCO2 do in these assays?
G9a block: 70%; JMJD2A Tudor inh: -2%; Sfp PPTase inh: 15%; HP1b chromo inh: 40%; BAZ2B block: -3%

How did O=C(Oc1ccccc1)N1CCC2(CC1)CN(c1ncccn1)C2 do in these assays?
G9a block: 32%[12.7 µM]; Sfp PPTase inh: 2%

What do the screens show for `Cc1ccc(C(=O)N/C(=C\c2ccc(-c3ccc(Br)cc3)o2)C(=O)NC2CCS(=O)(=O)C2)cc1` (stereo not drawn)?
G9a block: 8%[59 µM]; JMJD2A Tudor inh: -23%[57.1 µM]; Sfp PPTase inh: 6%; HP1b chromo inh: 42%; BAZ2B block: -5%

How did Cc1ccsc1C(=O)N1CCN(S(=O)(=O)c2cccc(F)c2)CC1 do in these assays?
G9a block: 28µM*; JMJD2A Tudor inh: -17%; HP1b chromo inh: -14%; BAZ2B block: 7%

Results for O=S(=O)(c1ccccc1)c1nc(-c2ccco2)oc1NCc1ccccc1 ?
G9a block: 35µM*; JMJD2A Tudor inh: -33%; Sfp PPTase inh: 3%; HP1b chromo inh: 13%; BAZ2B block: -37%

How did O=C(NCCc1ccccc1)C1CCC(CNS(=O)(=O)c2ccc(Cl)cc2)CC1 (stereo not drawn) do in these assays?
G9a block: 4%[59 µM]; JMJD2A Tudor inh: 3%; HP1b chromo inh: 4%; BAZ2B block: 3%

How did Cc1cccc(C(=O)Nc2ccc(N3CCN(c4ccc(F)cc4)CC3)c(C(=O)O)c2)c1 do in these assays?
G9a block: 6%[59 µM]; JMJD2A Tudor inh: inconclusive; HP1b chromo inh: 17%; BAZ2B block: -4%

Results for COc1cc(OC)c(NC2(c3ccccc3)C(=O)c3ccccc3C2=O)cc1Cl ?
G9a block: 13µM*; JMJD2A Tudor inh: 20µM*; HP1b chromo inh: inconclusive; BAZ2B block: 22µM*

How did CCOc1ccc(-c2cnc(NCc3cccc4ccccc34)n2CCOC)cc1 do in these assays?
JMJD2A Tudor inh: 14µM*; Sfp PPTase inh: 56µM*; HP1b chromo inh: inconclusive; BAZ2B block: 40µM*

What do the screens show for `O=C(CSc1oc(-c2cccs2)nc1S(=O)(=O)c1ccc(F)cc1)NCC1CCCO1` (stereo not drawn)?
G9a block: 45µM*; JMJD2A Tudor inh: -30%; Sfp PPTase inh: -16%; HP1b chromo inh: 30%; BAZ2B block: 0%

How did COc1cccc(CN2CCNC(=O)C2CC(=O)NC2Cc3ccccc3C2)c1 (stereo not drawn) do in these assays?
G9a block: 45µM*; JMJD2A Tudor inh: -11%; Sfp PPTase inh: 7%; HP1b chromo inh: 40%; BAZ2B block: inconclusive

How did COc1ccccc1C1/C(=C(\O)c2ccc3c(c2)OCCO3)C(=O)C(=O)N1CCCN(C)C (stereo not drawn) do in these assays?
G9a block: 10%[59 µM]; Sfp PPTase inh: 5%; BAZ2B block: 0%

High-throughput results deposited in PubChem BioAssay by National Center for Advancing Translational Sciences (NCATS).
